Assay results: PubChem BioAssay (Tox21)
Records with an inconclusive call do not appear. Values without a mark were called inactive. The source made the active and inactive calls. The call rests on the fitted dose curve; in most records, active means well fitted cell-killing curve with a large enough effect in the repeat runs; inconclusive means weak or mixed curves, or effect the other way; inactive means no such curve, though single readings can be large or run the other way.

assay: qHTS assay to identify small molecule antagonists of the sonic hedgehog signaling (Shh) pathway - cell viability counter screen (AID 1259367); conditions: NIH/3T3 Gli1-Luc viability, CellTiter-Fluor, 24 h; series mostly up to 92.4 µM; viability change, negative = cytotoxic: at the top concentration; further: nearly all actives have a fitted effect of over 55% in size
Description: National Center for Advancing Translational Sciences [NCATS]
NIH Chemical Genomics Center [NCGC]
U.S. Environmental Protection Agency [EPA]
National Institutes of Environmental Health Sciences [NIEHS]
National Toxicology Program [NTP]
U.S. Food and Drug Administration [FDA]
The sonic hedgehog (Shh) pathway is essential for normal embryonic development. Dysregulation of the Shh pathway can cause severe developmental defects in organs. Therefore chemicals that interfere with the pathway are potential developmental toxicants. A cell line designated 3T3Gli1-Luc (DMB/OARSA/CFSAN/FDA, Laurel, MD), a NIH/3T3 derived clone containing stably integrated Gli1-Luc reporter is used to detect chemical interference of the Shh pathway, by changes in the expression of the firefly Luc gene under the control of the Gli1 transcriptional response element. This cell line was used to screen Tox21 libraries for identifying and prioritizing the potential developmental toxicants that interfere Shh pathway. Conditioned medium-stimulated mode was used to screen for chemicals inhibiting Shh signaling. The cytotoxicity of the compounds was tested in parallel by measuring the cell viability using CellTiter-Fluor assay system (Promega, Madison, WI) in the same wells.
Tox21 Assay Protocol Summary:
3T3 Gli1-Luc cells were dispensed at 2,000 per well in 5uL of culture medium into white solid bottom 1536-well plates (Greiner Bio-One, Monroe, NC) using a Multidrop Combi (Thermo Scientific, Waltham, MA) dispenser. The assay plates were incubated at 37 C and 5% CO2 for 4hr, and then 23nL of compounds dissolved in DMSO and positive control were transferred using a Pintool station (Wako, San Diego, CA). The compound transfer was followed by the addition of 1ul conditioned medium or assay buffer using two separate tips of Flying Reagent Dispenser (FRD, Aurora Discovery, San Diego, CA). The assay plates were incubated at 37C and 5% CO2 for 24hr. For viability read, after 23hr of compound treatment, 1uL of CellTiter-Fluor reagent (Promega Corporation, Madison, WI) was added to each well of the assay plates using Flying Reagent Dispenser (FRD, Aurora Discovery, San Diego, CA) and incubated the assay plates at 37C for 1hr. The fluorescence signal was quantified using a ViewLux plate reader (Perkin Elmer, Shelton, CT).
On the % scale 0 is the no-effect control and ±100 the full control effect; potency means the concentration at half of the fitted maximal effect.

Q: With `CCCCNc1ccc(C(=O)OCCN(CC)CC)cc1` as the compound, how does the “viability change, negative = cytotoxic” value read?
A: 3.27% [at 42.5 µM]

Q: For `CC(=O)N(CC(O)CN(C(C)=O)c1c(I)c(C(=O)NCC(O)CO)c(I)c(C(=O)NCC(O)CO)c1I)c1c(I)c(C(=O)NCC(O)CO)c(I)c(C(=O)NCC(O)CO)c1I` (stereo not given), which “viability change, negative = cytotoxic” value is on record?
A: 2.36% [at 42.5 µM]

Q: For `CN1CCN(C2=Nc3cc(F)ccc3Cc3ccccc32)CC1`, which “viability change, negative = cytotoxic” value is on record?
A: -16.4% [at 42.5 µM]

Q: Which “viability change, negative = cytotoxic” value does the source give for `Cc1ccc(C)c(N)c1` here?
A: 0.703%

Q: For `CCOC(=O)NCCC[Si](OCC)(OCC)OCC`, which “viability change, negative = cytotoxic” value is on record?
A: -0.623%

Q: For `COc1nc(C)nc(NC(=O)NS(=O)(=O)c2ccccc2OCCCl)n1`, which “viability change, negative = cytotoxic” value is on record?
A: -1.43%

Q: Which “viability change, negative = cytotoxic” value does the source give for `Nc1ccc(Oc2ccc(N)c(N)c2)cc1` here?
A: -18.5%

Q: With `NS(=O)(=O)c1cc(-c2nn[nH]n2)c(NCc2cccs2)cc1Cl` as the compound, how does the “viability change, negative = cytotoxic” value read?
A: -1.04% [at 42.5 µM]

Q: For `O=C1C=CC(=O)O1`, which “viability change, negative = cytotoxic” value is on record?
A: -2.57%

Q: With `CCN(CC)CCOc1ccc(Cc2ccccc2)cc1` as the compound, how does the “viability change, negative = cytotoxic” value read?
A: 3.85% [at 42.5 µM]

Q: For `NC(=O)Cc1cccc(C(=O)c2ccccc2)c1N`, which “viability change, negative = cytotoxic” value is on record?
A: 2.13% [at 42.5 µM]

Q: Which “viability change, negative = cytotoxic” value does the source give for `CCOC(=O)C(Br)c1ccccc1` (stereo not given) here?
A: 4.74%

Q: With `O=c1oc2c(O)c(O)cc3c(=O)oc4c(O)c(O)cc1c4c23` as the compound, how does the viability change, negative = cytotoxic read?
A: 1.3% [at 19 µM]

Q: Which “viability change, negative = cytotoxic” value does the source give for `CC(C)C(=O)OCC(C)(C)C(O)C(C)C` (stereo not given) here?
A: -7.36%

Q: Which “viability change, negative = cytotoxic” value does the source give for `CC(C)(C)c1cccc(O)c1` here?
A: -2.02%

Q: With `COC(=O)c1ccc2cc(C(=O)OC)ccc2c1` as the compound, how does the viability change, negative = cytotoxic read?
A: -4.66% [at 19 µM]

Q: With `Cc1cc(NS(=O)(=O)c2ccc(N)cc2)nc(C)n1` as the compound, how does the “viability change, negative = cytotoxic” value read?
A: -1.54% [at 42.5 µM]

Q: Which “viability change, negative = cytotoxic” value does the source give for `O=C1CCCCC1C1CCCCC1` (stereo not given) here?
A: 0.111%

Q: With `CN1CCN(c2c(F)cc3c(=O)c(C(=O)O)cn4c3c2SCC4)CC1` as the compound, how does the “viability change, negative = cytotoxic” value read?
A: -7.46% [at 42.5 µM]

Q: For `O=[N+]([O-])c1nccn1CO[C@@H](CO)[C@H](O)CO`, which “viability change, negative = cytotoxic” value is on record?
A: -0.613% [at 42.5 µM]

Q: With `Cc1ccccc1C(=O)Nc1ccc(C(=O)N2CCCC(O)c3cc(Cl)ccc32)c(C)c1` (stereo not given) as the compound, how does the “viability change, negative = cytotoxic” value read?
A: -13.8% [at 42.5 µM]

Q: With `O=c1[nH]c(=O)n([C@H]2C[C@H](O)[C@@H](CO)O2)cc1C(F)(F)F` as the compound, how does the “viability change, negative = cytotoxic” value read?
A: -1.5% [at 42.5 µM]

Q: With `COc1ccccc1N1CCN(CCCNc2cc(=O)n(C)c(=O)n2C)CC1` as the compound, how does the “viability change, negative = cytotoxic” value read?
A: -18.1% [at 42.5 µM]

Q: With `CC1=CC(=O)CC(C)(C)C1=O` as the compound, how does the “viability change, negative = cytotoxic” value read?
A: -11.6%

Q: Which “viability change, negative = cytotoxic” value does the source give for `CN(CCCN1c2ccccc2CCc2ccccc21)CC(=O)c1ccc(Cl)cc1` here?
A: -7.47% [at 42.5 µM]

Q: For `CN(C)Cc1ccccc1`, which “viability change, negative = cytotoxic” value is on record?
A: 3.65%

Q: With `Nc1ccc2ccccc2c1S(=O)(=O)O` as the compound, how does the “viability change, negative = cytotoxic” value read?
A: 6.14%

Q: With `CC(=O)O[C@H]1CC[C@@]2(C)C(=CC[C@@H]3[C@@H]2CC[C@]2(C)C(C(C)=O)=CC[C@@H]32)C1` as the compound, how does the “viability change, negative = cytotoxic” value read?
A: -0.614% [at 42.5 µM]

Q: For `OCC(CBr)(CBr)CBr`, which “viability change, negative = cytotoxic” value is on record?
A: 6.62%

Q: For `CCN[C@H]1CN(CCCOC)S(=O)(=O)c2sc(S(N)(=O)=O)cc21`, which “viability change, negative = cytotoxic” value is on record?
A: 4.16% [at 42.5 µM]

Q: For `COc1cc(C)ccc1C(C)C`, which “viability change, negative = cytotoxic” value is on record?
A: -0.596%

Q: For `Oc1ccccc1F`, which “viability change, negative = cytotoxic” value is on record?
A: 1.07%

Q: Which “viability change, negative = cytotoxic” value does the source give for `C[C@]12CCC(=O)C=C1CC[C@@H]1[C@@H]2CC[C@@]2(C)[C@H]1CC[C@]2(O)C(=O)CO` here?
A: 10.4% [at 42.5 µM]

Q: Which Potency does the source give for `CC[C@H]1CC[C@H](NCc2cc3c(cc2OC)[C@H]2C[C@H]2C(=O)N3C)[C@H](c2ccccc2)N1` here?
A: 8.63 µM (active)

Q: With `CO[C@@]1(NC(=O)CSCC#N)C(=O)N2C(C(=O)O)=C(CSc3nnnn3C)CS[C@@H]21` as the compound, how does the “viability change, negative = cytotoxic” value read?
A: 4.46% [at 42.5 µM]

Q: With `CCCCNC(=S)NCCCC` as the compound, how does the “viability change, negative = cytotoxic” value read?
A: 1.69%

Q: With `COC(=O)/C=C(/C)N` as the compound, how does the “viability change, negative = cytotoxic” value read?
A: 2.48% [at 42.5 µM]

Q: For `CCc1nnc(NS(=O)(=O)c2ccc(N)cc2)s1`, which “viability change, negative = cytotoxic” value is on record?
A: -0.593% [at 42.5 µM]

Q: Which “viability change, negative = cytotoxic” value does the source give for `C=CCc1cc(OC)c(O)c(C(=O)NCCO)c1` here?
A: -6.76% [at 42.5 µM]

Q: With `OCCN(CCO)c1ccccc1` as the compound, how does the “viability change, negative = cytotoxic” value read?
A: -0.0784%
